Source: PubChem BioAssay
NPSR antag: antagonists of human neuropeptide S receptor cAMP signaling; AID 1461; Potency, µM (series often up to 38.3 µM), inactives show top-dose activity change, negative = inhibition, hits mostly inhibitors; actives 1% (n = 220,000); Q6W5P4; CHO-NPSR cells, cAMP TR-FRET, antagonist mode; also: potency is read from the fitted curve at half-maximal effect; % is scaled to controls: 0 for no effect and ±100 for the full control effect; nearly all actives have a fitted effect of over 50% in size
PTHR1 ag: agonists of human PTHR1 parathyroid hormone receptor; Q03431; HEK293 GP2 PTHR1 cells, GloSensor cAMP luminescence, 1 h; Potency, µM (titrated, usually from 115 µM), for the others: top-dose activation, most hits filed as activators; actives 0.075% (n = 410,000); AID 743266; also: potency is read from the fitted curve at half-maximal effect; nearly all actives have a fitted effect of over 55% in size
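HEK-293-derived GP2 cells expressing PTHR1 and a GloSensor cAMP reporter, 3,000/well, plated overnight, given luciferin plus IBMX (each 0.5 mM as added) for 1 h at 37 °C, then compound for 1 h at 37 °C. Luminescence was read after 15 min at room temperature.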
GLP1R cytotox: cytotoxic in the GLP-1 receptor inverse agonist counter-screen; actives 0.13% (n = 410,000); HEK293 cAMP-luciferase reporter cells, luminescence, 24 h; Potency, µM (series often up to 38.3 µM), for inactives: at the top dose activity change, negative = inhibition, usual class: inhibitors;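 also: loss of luciferase light is scored as toxicity; potency is read from the fitted curve at half-maximal effect; % is scaled to controls: 0 for no effect and ±100 for the full control effect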
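Seeding density was 200 cells/uL; after overnight-length (12 h) culture, 23 nL compounds went on for 24 h at 37 °C. Readout used a luciferase detection reagent, luminescence taken after 12 min at room temperature.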
RXFP1 antagonist: RXFP1 (human) relaxin receptor antagonism | AID 1259400 | activity change, negative = inhibition, % at 57.5 µM | Q9HBX9 | HEK293-RXFP1, relaxin-stimulated cAMP HTRF, 30 min; hits give low values | actives 0.59% (n = 350,000);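 active = activity change of -60% or lower, but not beyond a set lower limit; inconclusive = change between -60% and -40%, or beyond the set limit; inactive = change above -40%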; also: % is scaled to controls: 0 for no effect and ±100 for the full control effect
Target sequence (Q9HBX9 whole entry, looked up): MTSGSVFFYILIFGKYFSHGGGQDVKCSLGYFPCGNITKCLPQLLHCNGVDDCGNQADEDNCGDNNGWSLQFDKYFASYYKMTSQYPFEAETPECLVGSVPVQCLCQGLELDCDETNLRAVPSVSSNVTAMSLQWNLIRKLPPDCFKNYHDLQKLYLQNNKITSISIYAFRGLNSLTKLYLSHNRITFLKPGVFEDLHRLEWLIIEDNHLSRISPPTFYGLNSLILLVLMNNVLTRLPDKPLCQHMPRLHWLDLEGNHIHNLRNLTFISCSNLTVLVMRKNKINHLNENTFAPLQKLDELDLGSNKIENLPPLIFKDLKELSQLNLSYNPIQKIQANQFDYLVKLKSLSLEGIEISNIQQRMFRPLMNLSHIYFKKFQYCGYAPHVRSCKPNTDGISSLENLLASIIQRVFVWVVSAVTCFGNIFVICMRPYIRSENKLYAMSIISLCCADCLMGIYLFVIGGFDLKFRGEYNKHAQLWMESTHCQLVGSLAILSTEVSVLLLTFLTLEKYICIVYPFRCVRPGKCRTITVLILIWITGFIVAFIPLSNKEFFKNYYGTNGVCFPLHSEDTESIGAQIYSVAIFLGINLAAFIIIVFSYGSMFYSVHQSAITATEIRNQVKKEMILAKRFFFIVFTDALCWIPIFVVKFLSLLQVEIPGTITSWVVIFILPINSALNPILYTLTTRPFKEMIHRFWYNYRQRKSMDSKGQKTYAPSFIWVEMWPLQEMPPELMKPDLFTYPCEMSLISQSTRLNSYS
TSHR antag: antagonists of human thyroid stimulating hormone receptor; P16473; TSHR-expressing cells, TSH-stimulated cAMP HTRF, 2 h; hits give low values; activity change, negative = inhibition, % at 11.5 µM; actives 0.2% (n = 330,000); AID 504810;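 active = activity change below a set negative limit, meaning inhibition stronger than a set level, cut at about -70% in these data; inconclusive = activity change between two set negative limits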; also: % is scaled to controls: 0 for no effect and ±100 for the full control effect
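Antagonism was scored as loss of TSH-driven cAMP in TSHR cells, stimulated with 4nM TSH (EC80) for 2 hours at 37 deg C and detected by homogeneous HTRF competition immunoassay.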
RXFP1 ag: RXFP1 (human) receptor agonism; Q9HBX9; HEK293T-RXFP1 cAMP TR-FRET, 30 min; response scale: percent of porcine relaxin response, buffer zero; Potency, µM (highest dose often 57.5 µM), without a hit: at the top dose activation, hits mostly activators; actives 0.3% (n = 370,000); also: potency is read from the fitted curve at half-maximal effect; % is scaled to controls: 0 for no effect and ±100 for the full control effect; nearly all actives have a fitted effect of over 60% in size
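HEK293 cells stably expressing RXFP1, treated 30 min at 37C with compounds plus PDE4 inhibitor Ro 20174; cAMP measured by HTRF TR-FRET. Normalized to buffer and 29 nM porcine relaxin; EC50 by Hill fit.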
Active calls of the source: *; i = inactive; ? = inconclusive; . = not tested or not shown; [ ] = dose if it differs, or a comment. The sample as a whole holds a higher share of hits than the screen did. Unless noted, calls follow the shape of the dose curve; as a rule, active = well fitted curve in the direction sought with a large enough effect; inconclusive = small, poorly fitted or top-dose-only effect, or another doubt; inactive = no such curve, though single readings can be large; an effect the other way counts as inactive or inconclusive.

SMILES | NPSR antag | PTHR1 ag | GLP1R cytotox | RXFP1 antagonist | TSHR antag | RXFP1 ag
O=C(O)COc1ccccc1/C=N/NC(=O)c1cc2ccccc2cc1O | -0.3% | 25.1µM* | -6.8% | 4.7 | 2.4 | 0.4%
COC(CNC(=O)c1ccc(-n2c(=S)[nH]c3ccccc3c2=O)cc1)OC | 0.0% | -21.1% | -8.6% | -75.3* | 10.3 | -0.1%
COc1ccc(C(=O)/C=C2\C(=O)Nc3ccc(Br)cc32)cc1 | . | -25.5% | ? | -75.0* | . | .
NC1=NC[C@@H](Cc2ccc(O)cc2)N1CCc1cc(C(F)(F)F)cc(C(F)(F)F)c1 | -29.8% | 21.0% | 11.9% | . | 9.3 | 7.1%
COc1ccc(/C=N/Nc2nc(Nc3ccccc3)nc(N3CCCC3)n2)cc1[N+](=O)[O-] | 3.6% | -20.2% | ? | -5.0 | -16.2 | -0.3%
COc1ccc(NC(=O)CSc2nnnn2C2CCCCC2)cc1 | . | -7.4% | -7.1% | -78.4* | -7.9 | -2.2%
O=C(Nc1ccc(Cl)c(S(=O)(=O)N2CCOCC2)c1)c1ccc(OCC2CCCO2)cc1 (stereo not drawn) | -18.0% | -39.3% | ? | -29.9 | -87.1* | -0.6%
Cc1ccc(O)c(-c2n[nH]c3c2C(c2ccccc2F)N(Cc2ccco2)C3=O)c1 (stereo not drawn) | . | -73.3% | -12.6% | -68.8* | . | -2.4%
O=C(O)CCC(=O)Nc1ccc(C(=O)OCC(=O)c2ccc(Cl)cc2Cl)cc1 | -11.5% | -4.3% | -9.7% | -66.9* | -10.6 | -0.1%
CCOC(=O)c1cc(-c2ccccc2)sc1NC(=O)c1ccc(OC)c(OC)c1 | -17.0% | i | 11.5% | 12.0 | 13.7 | 3.3%
Cc1ccc(OCC(=O)N/N=C/C=C/c2ccco2)c(Br)c1 | . | i | ? | -76.0* | 9.7 | 0.0%
COc1ccc(-c2nn(-c3cccc([N+](=O)[O-])c3)c3c2cnc2cc4c(cc23)OCO4)cc1 | . | i | -0.9% | -2.3 | . | 1.5%
CC(NC(=S)Nc1ccccc1Cl)C(c1ccccc1)N1CCOCC1 (stereo not drawn) | -3.3% | -12.8% | 10µM* | 0.7 | 0.8 | 2.6%
CCC(Sc1nc2cc3c(cc2c(=O)n1CCCC(=O)NCc1ccc2c(c1)OCO2)OCO3)C(=O)NCCCOC (stereo not drawn) | . | i | -4.7% | -105.8* | . | 1.6%
COc1ccc(-c2nnn(CC(=O)N(CCCN3CCOCC3)C(C(=O)NC3CCCC3)c3ccc(C)o3)n2)cc1 (stereo not drawn) | 10µM* | i | -3.3% | 1.6 | -3.2 | 1.1%
CCN1CCN(C(c2cccnc2)c2c(NC(=O)c3ccco3)sc(C)c2C)CC1 (stereo not drawn) | . | i | -11.3% | -8.5 | 15.9 | -1.2%
COc1ccc(C(CCNCc2ccccc2)c2ccc(F)cc2)cc1 (stereo not drawn) | -43.7% | i | -14.1% | -1.1 | 11.1 | 0.0%
C/C=C/c1ccc(OCC(=O)O)c(OC)c1 | -4.8% | i | 5.3% | -11.0 | 9.6 | 0.2%
NC(=S)N/N=C/c1ccc(-c2ccccc2)o1 | -46.5% | -3.9% | ? | -2.8 | -0.7 | 1.4%
CN1Cc2c(N3CCOCC3)nc3sc(C#N)c(N)c3c2CC1(C)C | 18.4% | i | -1.3% | 4.1 | 3.9 | 7.8%
CC(C)C(NC(=O)c1c(F)cccc1F)C(=O)N1CCN(S(=O)(=O)c2ccc(F)cc2)CC1 (stereo not drawn) | . | -17.4% | -3.0% | -7.0 | -0.2 | 0.5%
CCOc1ccc(NC(=O)CCNS(=O)(=O)c2ccc3c(c2)CC(C)N3C(C)=O)cc1 (stereo not drawn) | . | -10.6% | 3.0% | 6.3 | -5.1 | -0.9%
COc1ccc(NC(C)=O)c(C)c1 | 13.6% | 2.4% | 0.6% | 0.6 | 0.8 | 3.0%
COc1cccc(C(=O)/C=C/Nc2cc(C)ccc2O)c1 | ? | -25.5%[57.5 µM] | -25.3% | -78.4* | -1.2 | 3.4%
COc1ccc(N(CC(=O)NCCOc2ccccc2)S(=O)(=O)c2ccc(C)cc2)cc1 | . | ? | 2.5% | -61.7* | 3.5 | -1.6%
SMILES | NPSR antag | PTHR1 ag | GLP1R cytotox | RXFP1 antagonist | TSHR antag | RXFP1 ag
O=C(NC1CCS(=O)(=O)C1)/C(=C/c1ccco1)NC(=O)c1ccccc1 (stereo not drawn) | 0.8% | i | -16.5% | -72.1* | 30.4 | -1.6%
O=C(O)CCSc1ccc2ccccc2n1 | ? | i | -11.3% | 22.6 | 14.1 | 17.8µM*
OC(c1cc(F)cc(Cl)c1)c1ncc(-c2ccc3ccccc3c2)[nH]1 (stereo not drawn) | . | -30.0% | -26.1% | . | . | .
O=C(CCC1N=C2c3ccccc3N=C(SCC(=O)NCC3CCCO3)N2C1=O)NCc1ccc(F)cc1 (stereo not drawn) | . | 15.5% | -7.0% | -69.0* | 21.9 | 28.8%
Cc1ccc(C(=O)Cn2c(=N)n(CCN3CCOCC3)c3ccccc32)cc1 | . | -8.8% | 2.51µM* | . | -29.5 | 0.0%
C=CCSc1nsc(NC(=O)Nc2ccc(F)cc2)n1 | . | -47.0% | ? | -22.1 | -81.8* | 0.7%
CC(C)c1ccc(-n2c(-c3ccccc3)c[n+]3c2CCc2ccccc2-3)cc1 | 10µM* | -15.3% | ? | -15.4 | -35.8 | -0.5%
COc1ccc(-c2csc(NC(=O)c3c(OC)cccc3OC)n2)cc1 | . | 4.0% | -2.6% | -11.0 | -7.3 | 0.8%
O=C(Oc1c(CN2CCOCC2)cc(Cl)c2cccnc12)c1ccccc1 | -34.2% | -1.8% | -13.6% | -2.2 | -16.2 | 0.8%
CC1(C)O[C@@H]2C[C@H]3[C@@H]4CCC5=CC(=O)C=C[C@]5(C)[C@@H]4[C@@H](O)C[C@]3(C)[C@]2(C(=O)CO)O1 | . | . | . | -3.7 | . | .
CCCCc1ccc(NC(=S)N2CCN(c3ncccn3)CC2)cc1 | -5.6% | i | -9.2% | -25.5 | -13.4 | 0.6%
CCOc1cc(/C=N\NC(=O)OC)ccc1OC(=O)c1ccco1 | 1.0% | -14.8% | 0.5% | -64.3* | 12.9 | 6.1%
C1=Nc2ccccc2CN1c1ccccc1 | 16.4% | i | -3.7% | 3.3 | 11.5 | 2.4%
CC1CCN(C(=O)c2ccc3c(c2NCCO)C(=O)c2ccccc2C3=O)CC1 | -16.3%[46.1 µM] | -18.5% | ? | -4.7 | -10.8 | -1.4%
CCCc1ccc(OCc2ccc(C(=O)N3CCN(c4ccccn4)CC3)o2)c(OC)c1 | -28.1%[46.1 µM] | -43.1% | ? | -62.6* | -15.8 | -0.2%
O=C(N/C(=C\c1ccccc1)C(=O)N1CCOCC1)c1ccc(Br)o1 | . | i | 18.0% | -70.3* | -1.2 | -0.8%
Cc1nc(N2CCN(c3ccccn3)CC2)c2c(C)c(C(=O)Nc3ccc(Br)cc3C)sc2n1 | . | -5.9% | -6.2% | -18.3 | 1.0 | 8.1%
O=C1CC2(CCCC2)CC(=O)N1 | . | . | . | -11.4 | . | .
CCOc1ccccc1Cn1c(=O)sc2ccccc21 | -56.3% | -64.6% | 0.5% | -86.9* | -5.6 | -0.8%
CCC(CC)c1nn2c(N)c(/C=C3\C=Nc4ccccc43)c(=O)nc2s1 | 22.6% | -24.5% | 15.1% | -6.9 | -12.0 | -0.7%
